Rtt109 Vps75 – blocks Candida albicans Rtt109/Vps75 acetyltransferase activity | purified Rtt109/Vps75, ThioGlo CoA-SH fluorescence, 4 h | AID 540336 | inhibition, % at 34.9 µM | Q5AAJ8 | 330,000 compounds, 0.16% hits;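 active means inhibition of at least 50% in every replicate; inconclusive means best replicate reaches 50% inhibition but some replicates fall short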
Efflux pump inh – blocks antifungal efflux pumps in multiplex yeast assay. AID 485275. inhibition, % at 10 µM. S. cerevisiae Candida pump triplex, Nile Red efflux. 330,000 compounds, 0.44% hits;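 active means plate passing quality check with inhibition over a set limit, or well fluorescence over plate mean plus 4 SD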;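 further: Nile Red retained in pooled yeast measured as flow cytometry median fluorescence; 0% = buffer negative control and 100% = Enniatin B positive control; higher means more Nile Red kept so more efflux inhibition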
ALR H2O2 inh – blocks human ALR sulfhydryl oxidase activity; 290,000 compounds, 3.8% hits; purified ALR, DTT oxidation, H2O2 HRP-luminol luminescence; inhibition, % (no concentration beside the values); AID 485317; P55789;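 active means mean replicate inhibition above about 79%, with every replicate also reaching it, limit read from the data; inconclusive means only one of the two criteria met; inactive means mean below limit and not every replicate reaching it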
Rce1 inhib – blocks yeast Ras-converting enzyme; yeast membranes, quenched prenylated peptide cleavage fluorescence; calls only; 290,000 compounds, 0.27% hits; AID 2563;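 active means fall in fluorescence gain of 50% or more versus controls, with final raw signal at or below 3038400; inconclusive means same 50% fall but final raw signal above 3038400; inactive means fall in fluorescence gain under 50%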;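 further: plate controls were neutral control wells for no effect and wells lacking membranes for full effect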
GRK2 inh – inhibitors of human GRK2 displacing RNA aptamer; P25098; bead flow cytometry, FAM-aptamer displacement from GRK2; inhibition of aptamer binding, % at 10 µM; 330,000 compounds, 0.59% hits;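 active means inhibition of aptamer binding above 40%, roughly 3 SD of noise, on plates passing a quality check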;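 further: median bead fluorescence of bound FAM aptamer so fluorescent compounds give negative values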
HDAC3 inhib – blocks human histone deacetylase 3 | recombinant HDAC3, fluorogenic peptide/trypsin coupled, fluorescence | 320,000 compounds, 0.15% hits | inhibition, % at 8.3 µM | AID 2718; in the data active means inhibition above about 26%, passing the limit was not always enough; inconclusive means no clear call, values can overlap the other calls
Target sequence (O15379 whole entry, looked up): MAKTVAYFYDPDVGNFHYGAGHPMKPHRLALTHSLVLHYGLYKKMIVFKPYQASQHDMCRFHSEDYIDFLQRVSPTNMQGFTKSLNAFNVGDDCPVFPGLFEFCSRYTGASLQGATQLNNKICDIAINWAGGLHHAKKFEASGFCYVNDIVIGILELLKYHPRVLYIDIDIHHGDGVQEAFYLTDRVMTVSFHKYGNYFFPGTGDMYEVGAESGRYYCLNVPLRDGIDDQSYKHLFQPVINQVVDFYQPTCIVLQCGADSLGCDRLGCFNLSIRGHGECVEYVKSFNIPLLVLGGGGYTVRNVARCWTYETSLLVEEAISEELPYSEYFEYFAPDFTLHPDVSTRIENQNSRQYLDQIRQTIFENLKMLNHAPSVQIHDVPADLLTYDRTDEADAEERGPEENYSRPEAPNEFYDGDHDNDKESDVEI
Active calls of the source: *; i = inactive; ? = inconclusive; . = no result given; + = active, no number. An excerpt weighted towards active compounds, which were near 4.5% of everything screened.

SMILES	Rtt109 Vps75	Efflux pump inh	ALR H2O2 inh	Rce1 inhib	GRK2 inh	HDAC3 inhib
O=C(CSc1nc2ccccc2o1)Nc1nc2ccccc2s1	-3	0	-11	i	1	-3
O=C1CSC(c2cccs2)N1c1ccccc1 (centres undefined)	34	0	.	i	2	-3
Cc1ccn2cc(-c3cccc(NS(C)(=O)=O)c3)nc2c1	13	0	97*	i	1	-20
O=C(CSc1nc2ccccc2c(=O)[nH]1)c1ccc(O)c(O)c1	-1	0	99*	i	3	15
Cn1c(CO)cnc1SCC(=O)c1ccc(Cl)cc1	-5	0	99*	i	0	12
Cc1nnc(N/N=C\c2ccc(-c3cccc(C(=O)O)c3)o2)n1N	15	0	-12	i	88*	-3
COc1ccc(Nc2ccc(OC)cc2)cc1	.	0	99*	i	3	13
CCc1nc(SCC(=O)NNC(=O)c2ccc(OC)cc2)c2ccccc2n1	-9	0	-4	i	0	-1
CCN(CC)c1ccc(N=Cc2cc(Br)ccc2O)cc1	59*	0	28	i	10	-8
CC(C)(C)C(=O)Nc1ccc(C(=O)CSc2nnc(C3CC3)n2C2CC2)cc1	-4	0	45	.	0	1
COc1ccccc1NC(=O)CSc1nc2nccnc2c(=O)n1Cc1cccs1	19	0	96*	i	1	-6
CCOC(=O)CNC(=S)n1cnc(N)n1	4	0	-6	i	1	3
Cc1ccc(-n2nnnc2SCC(=O)NC(=O)Nc2ccc3c(c2)OCCO3)cc1	0	0	-7	i	1	6
Cc1cc(N(C)C)ccc1N=Nc1ccc2ncccc2c1	3	0	94*	i	0	3
Cc1c(NC(=S)/C=C2\N(C)c3ccccc3C2(C)C)c(=O)n(-c2ccccc2)n1C	24	0	95*	i	1	8
COc1ccccc1N1CCN(c2ncc(C(=O)N3CCN(c4cccc(Cl)c4)CC3)c3ccccc23)CC1	2	0	-2	+	4	-7
Cc1ccc(CN2CCN(C(=O)C3CCCO3)CC2)cc1 (centres undefined)	3	0	99*	i	0	6
COc1cc(CCC(C)=O)ccc1OC(=O)c1c(F)cccc1Cl	-13	0	-5	i	3	?
CCc1nn2c(=O)cc(CSCC(=O)Nc3ccccc3F)nc2s1	1	0	99*	i	0	.
CN(c1ccccc1)S(=O)(=O)c1cccc(C(=O)OCC(=O)Nc2ccc(C(N)=O)cc2)c1	-6	0	0	.	3	4
Fc1ccc(N2CCN(Cc3ccccn3)CC2)cc1	-1	0	97*	i	0	0
CC(=O)Nc1ccccc1C(=O)C(=O)Nc1cccc(C(=O)NCc2ccc(C)cc2)c1	.	0	-5	i	1	2
CN(C)c1ccc(NC(=O)CSc2nnc(-c3cccs3)n2Cc2ccco2)cc1	0	1	99*	i	0	5
CCNc1sc(C(=O)c2cccs2)c(N)c1-c1nc2ccccc2s1	13	0	-1	i	3	-5
Cc1ccc(C)c(NC(=O)C2CCCC2)c1	1	0	-6	i	0	-4
SMILES	Rtt109 Vps75	Efflux pump inh	ALR H2O2 inh	Rce1 inhib	GRK2 inh	HDAC3 inhib
NC(=O)c1ccc(NC(=O)CSc2cn(CC(=O)N3CCOCC3)c3ccccc23)cc1	-18	0	99*	i	2	-5
CCC(=O)N1CCN=C1SCc1cc(C)ccc1C	2	1	?	i	2	-12
O=S(=O)(O)c1ccc(N2N=C(c3ccccc3)CC2c2ccccc2)cc1 (centres undefined)	i	0	99*	?	6	-232
O=C(NCCc1ccccc1F)c1cccc2cccnc12	0	0	-7	i	0	0
O=C(NNc1ccc(-c2csnn2)cc1)c1ccccc1C(F)(F)F	8	0	98*	i	1	-4
COc1ccc(C(=O)Nc2ccc(N3CCOCC3)cc2)cc1OC	3	0	-14	i	10	-2
C=CC[C@@H](CC(=O)N[C@H](CO)Cc1ccccc1)C(=O)N[C@H](COC(=O)[C@@H](CC=C)CC(=O)OC(C)(C)C)Cc1c[nH]c2ccccc12	5	0	5	.	0	11
COc1ccc(S(=O)(=O)N2CCCOC2CNC(=O)C(=O)NC2CCCC2)cc1 (centres undefined)	-5	0	-2	i	0	-4
Cc1nnc(NC(=O)c2cc(-c3ccco3)nc3ccccc23)s1	-2	0	0	i	91*	1
CCOc1ccc(NC(=O)N2CCC(c3nc4ccccc4[nH]3)CC2)cc1	5	0	-29	i	0	-1
CC1CCCN(C(=O)CCNS(=O)(=O)c2ccc3c(c2)c(=O)n(C)c(=O)n3C)C1 (centres undefined)	6	0	-3	i	0	-1
Cc1ccc(S(=O)(=O)NCc2ccc3c(c2)cc(C)n3C)cc1	-1	0	-3	i	21	4
OCCN1CCN(CC/C=C2/c3ccccc3Sc3ccc(Cl)cc32)CC1	5	0	-5	.	0	5
Cc1cccc(NC(=O)CSc2nc(-c3ccccc3)c(C#N)c(=O)[nH]2)c1C	10	0	91*	i	0	-2
CCN(c1ccccc1)S(=O)(=O)c1ccc(C(=O)NCc2ccco2)cc1	4	0	.	.	0	.
CCOC(=O)N1CCC(N2C(=O)c3ccccc3C2Nc2ccccc2)CC1 (centres undefined)	4	0	.	i	2	-8
CN1CCN(Cc2nc3ccccc3c(=O)n2Cc2nc(-c3ccc4ccccc4c3)cs2)CC1	7	0	98*	i	0	7
O=C(CCn1cccn1)N1CCCC(N2CCN(c3cccc(Cl)c3)CC2)C1 (centres undefined)	-1	0	93*	i	0	-4
Cc1cc(C)cc(Nc2ccc(C(=O)O)cc2N)c1	-38	0	.	+	1	-23
CCN(C(=O)COC(=O)c1ccccc1NCCO)c1cccc2ccccc12	20	0	.	i	1	.
COc1c(-c2ccc(O)c(O)c2)oc2cc(O)cc(O)c2c1=O	1	0	98*	i	2	3
CCCC(=O)Nc1ccc(C=C(C(C)=O)C(C)=O)cc1	.	0	.	i	0	?
COc1ccc(C)cc1NC(=O)CN1C(=O)COc2ccc(S(=O)(=O)N3CCOCC3)cc21	38	0	-10	+	0	3
Oc1ccc(NCc2ccccc2OCc2ccccc2)cc1	-1	0	9	i	0	-3
Cc1ccc(SC2CC(=O)N(c3ccc4c(c3)OCCO4)C2=O)cc1 (centres undefined)	-5	0	98*	i	1	-1
CCc1nnc(NS(=O)(=O)c2ccc(NC(=O)c3ccccc3)cc2)s1	3	0	.	i	4	.
CC(C)CCC1(CCO)C(=O)N=C(N)NC1=O (centres undefined)	0	.	.	.	.	.
Cc1nn(C)c(C(=O)Sc2ccccc2)c1[N+](=O)[O-]	8	0	.	i	3	-2
COc1cc(-c2nc(=S)[nH][nH]2)cc(OC)c1OC	3	0	99*	i	1	?
CNc1ccc(C(=O)OCC(=O)Nc2ccnn2C(C)C)cc1[N+](=O)[O-]	1	0	.	.	1	4
